# According to PubChem BioAssay (NCI):
# About 83,000 compounds went through this panel and 20% of them were active in at least one assay; those are over-represented in the sample as a whole.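 Step 1: grow cells in 96-well plates. Step 2: add test compound at a single concentration. Step 3: incubate 48 h. Step 4: record percent growth.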 A number with no mark means an inactive call. Calls of active or inactive are those of the source. Rule for the calls: active = growth percent below 10; inactive = the rest.
# Tests used:
# Experiment in all cases: NCI-60 one-dose screen, 48 h (100 = growth as untreated, 0 = no growth, -100 = all killed)
# Details in all cases: 10 µM unless noted
# HCT-15 colon = system: HCT-15 colon
# HT29 colon = system: HT29 colon
# SNB-75 CNS = system: SNB-75 CNS
# SNB-19 CNS = system: SNB-19 CNS
# U251 CNS = system: U251 CNS
# PC-3 prostate = system: PC-3 prostate
# SK-MEL-5 melanoma = system: SK-MEL-5 melanoma
# UACC-62 melanoma = system: UACC-62 melanoma
# LOX IMVI melanoma = system: LOX IMVI melanoma
# SK-MEL-28 melanoma = system: SK-MEL-28 melanoma
Compound,growth (HCT-15 colon),growth (HT29 colon),growth (SNB-75 CNS),growth (SNB-19 CNS),growth (U251 CNS),growth (PC-3 prostate),growth (SK-MEL-5 melanoma),growth (UACC-62 melanoma),growth (LOX IMVI melanoma),growth (SK-MEL-28 melanoma) [%]
COC(=O)c1oc2c(C(=O)/C=C/c3ccc(OC)cc3)c(OCCCN3CCCCC3)ccc2c1C,3.33% (active),3.92% (active),33.6%,38.4%,12%,-2.46% (active),-60.9% (active),40.1%,-26.1% (active),–
CCCCc1nc(Cl)c(C2CC(c3ccc(Cl)cc3)=NN2c2cc(Cl)cc(Cl)c2)[nH]1 (centres undefined),86.5%,85.4%,65.6%,93%,90.7%,45.6%,69.1%,78.2%,67.2%,–
O=Cc1[nH]c(Sc2ccccc2)c2ccccc12,70.3%,55.4%,42.8%,89.1%,67.5%,46.4%,74%,62.3%,80.5%,–
COc1ccc2c(c1)Oc1nc(N)c(C#N)c(N)c1C2Sc1ccc(O)cc1 (centres undefined),65.7%,102%,89.7%,106%,86.5%,95.9%,90.3%,101%,87.4%,–
CCOC(=O)c1c(C(F)(F)F)n([O-])c2ccc(Cl)cc2[n+]1=O,-60.2% (active),-43.2% (active),-52.2% (active),32.4%,-87.7% (active),-85.7% (active),-93.2% (active),-18.1% (active),-86.8% (active),–
COc1ccc(C2=NN(c3ccc(S(N)(=O)=O)cc3)C(c3ccc(Cl)cc3)C2)c(O)c1 (centres undefined),52.7%,49.9%,70.1%,85.3%,57.7%,27.7%,75.4%,52.9%,77.2%,–
C[C@@H]1C(=O)[C@@H]2C[C@@H](O)[C@@H](O)C[C@]2(C)[C@H]2CC[C@@]3(C)C(=C12)CC[C@@H]3[C@@](C)(O)[C@H](O)CCC(C)(C)O,107%,97.6%,108%,104%,96.6%,96.4%,98.1%,97.8%,101%,–
[2H]c1cc2c(c([2H])c1F)/C(=C/c1[nH]c(C)c(C(=O)NCCN(CC)CC)c1C)C(=O)N2,29.9%,19%,50.4%,85.4%,66.5%,28.3%,51%,67%,26.5%,–
CCOC(=O)C(=Cc1c(-c2ccccc2)[nH]c2ccccc12)C(=O)OCC,36.5%,31%,48.4%,106%,52.9%,-16% (active),41.6%,43.5%,57.3%,62.5
COc1ccc(/C=C/C(=O)c2ccc(NC(=O)CSc3nnc(-c4ccc(OC)c(OC)c4)n3-c3ccccc3)cc2)cc1,4.42% (active),43.7%,63.3%,60.5%,-9.68% (active),53.1%,73.4%,68.4%,-87.5% (active),–
CN(C)c1ccc(-c2ccc3[nH]c(=O)nc(-c4ccc(F)cc4)c3c2)cn1,33.2%,11%,11.2%,36.2%,31.3%,41.7%,20.3%,28.4%,41.3%,–
Nc1c(C(=O)Nc2ccccc2)sc2nc3c(cc12)CN(C(=O)OCc1ccccc1)CC3,37.3%,15.7%,49.6%,56.1%,37.8%,46%,36%,43%,40.8%,–
C=C(C)[C@@H]1CC[C@]2(C(=O)OCCOCCOCC[P+](c3ccccc3)(c3ccccc3)c3ccccc3)CC[C@]3(C)[C@H](CC[C@@H]4[C@@]5(C)CC[C@H](C)C(C)(C)[C@@H]5CC[C@]43C)[C@@H]12,-86.7% (active),-81.6% (active),-90% (active),-72.2% (active),-83.5% (active),-84.9% (active),-98% (active),-77.8% (active),-86.3% (active),–
C=C1C(=O)O[C@H]2[C@H]1CC/C(C=Nc1c(N)cc(C(F)(F)F)cc1Br)=C\CC[C@@]1(C)O[C@@H]21,-55.1% (active),-36.4% (active),76.1%,33.7%,25.7%,6.24% (active),33.7%,4.73% (active),-74.4% (active),–
CC(=O)c1cc2c(N)c(C(=O)Nc3ccccn3)sc2nc1C,82.8%,85.5%,75.1%,82.4%,77.7%,99.3%,64.5%,57.8%,91.6%,–
Nn1c(SCC(=O)Nc2ccc(Cl)cc2)nnc1-c1cc(F)c(Cl)cc1Cl,79.3%,95%,81.2%,98%,94.4%,85.7%,86.6%,65.8%,86%,–
COc1ccc(-n2cc(-c3ccc(Cl)c(Cl)c3)[nH]c2=O)cc1OC,93.4%,97.2%,91.8%,90.9%,91.7%,93.2%,104%,87.5%,96.3%,–
COc1cc(-c2cn(-c3ccc(Cl)c(Cl)c3)c(=O)[nH]2)cc(OC)c1OC,103%,102%,104%,81.6%,95.6%,104%,101%,95.3%,97.7%,–
COc1ccc2nc3c(n2c1)C(=O)C(=O)c1ccccc1-3,-60.2% (active),64%,-54.4% (active),-30.9% (active),-59.4% (active),22.3%,-99.5% (active),-91.1% (active),-68.4% (active),–
COc1ccc(NC(=O)Nc2ccc(Nc3nc(C)cc(Nc4ccc(C)cc4)n3)cc2)cc1,-78.9% (active),-84.8% (active),-92.8% (active),-69.2% (active),-83.9% (active),-93.3% (active),-72.7% (active),-83% (active),-85.3% (active),–
CCOC(=O)CC[C@H](NC(=O)c1ccc(NC)c2ccccc12)C(=O)OCC,96.1%,105%,91.8%,92.4%,97.8%,80.2%,97.2%,89.7%,93.8%,103
COc1cc(/C=C/C(=O)/C=C/c2cc3ccc(Cl)cc3[nH]c2=O)ccc1O,52.4%,5.63% (active),74.4%,76.5%,19.6%,56.2%,60.8%,53.1%,19.8%,–
c1ccc2nc(N3CCOCC3)c(N3CCCCC3)nc2c1,100%,96.1%,76.7%,93.9%,96.9%,90.8%,96.8%,83.1%,99.1%,109
CC(=O)Nc1c(C(=O)Nc2ccccc2)sc2nc3c(cc12)C(OC(C)=O)CCC3 (centres undefined),99.7%,104%,88.2%,95.8%,94.8%,89%,82.5%,59%,92.2%,–
S=C(Nc1ccc(Cl)cc1)c1ccccn1,98.1%,94.1%,79.7%,92.2%,88.6%,85.6%,94.1%,82.5%,88.4%,–
COc1ccc2nc(-c3ccc(Cl)cc3)cc(-c3nnc(SCC(=O)Nc4ccc(/C(C)=N\O)cc4)o3)c2c1,23.6%,24.5%,39.9%,-18.2% (active),-15.2% (active),13.7%,71.5%,45.2%,25.3%,–
O=C1NN(c2ccccc2)C(c2ccc3c(c2)OCO3)N2CCC[C@@H]12 (some centres undefined),102%,85.8%,93.6%,103%,95.1%,90.7%,106%,92%,–,–
C1=CC2=CC=C3C=CC=C4C(c5nc6c7ccccc7c7ccccc7c6[nH]5)=CC(=C1)C2C34 (centres undefined),90.8%,102%,102%,103%,104%,78.8%,101%,61.6%,86.3%,–
